Screening results (PubChem BioAssay)
DT40 TDP1 CPT: growth inhibition of DT40 Tdp1-/-;hTDP1 cells with camptothecin (screen for TDP1 inhibitors). chicken DT40 Tdp1-/-;hTDP1 cells + 20 nM CPT, ATP luminescence, 48 h. Potency, µM (titrated, usually from 46.2 µM), without a hit: top-dose activity change, negative = growth inhibition, usual class: inhibitors. AID 686979. 420,000 compounds, 12% hits; also: potency is read from the fitted curve at half-maximal effect; nearly all actives have a fitted effect of over 55% in size
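Cell growth measured by CellTiter-Glo luminescence after a minimum 48 h, 37 C compound exposure with 20 nM CPT in Tdp1-knockout DT40 cells stably expressing hTDP1, seeded 400/well; qHTS titration format.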
ELG1 repair inh: blocks ELG1-dependent DNA repair in HEK293T cells. HEK293T ELG1-luciferase reporter, luminescence, 16 h; DNA damage induced by 5-fluorouridine. 330,000 compounds, 2.3% hits. Potency, µM (doses to about 46.1 µM), for the others: at the highest dose activity change, negative = inhibition, hits mostly inhibitors; also: potency is read from the fitted curve at half-maximal effect; nearly all actives have a fitted effect of over 55% in size
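Step one: seed 2,000 cells per well. Step two: pin-transfer compound or DMSO alongside 5-fluorouridine. Step three: incubate 16 hr, 37 °C, 5% CO2. Step four: add ONE-Glo, wait 30 min, read luminescence.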
TDP1 inh: inhibitors of human tyrosyl-DNA phosphodiesterase TDP1; Potency, µM (doses to about 130 µM), for inactives: top-dose activity change, negative = inhibition, usual class: inhibitors; AID 485290; 350,000 compounds, 0.28% hits; recombinant TDP1, AlphaScreen DNA substrate cleavage; also: potency is read from the fitted curve at half-maximal effect; nearly all actives have a fitted effect of over 40% in size
Target sequence (Q9NUW8 whole entry, looked up): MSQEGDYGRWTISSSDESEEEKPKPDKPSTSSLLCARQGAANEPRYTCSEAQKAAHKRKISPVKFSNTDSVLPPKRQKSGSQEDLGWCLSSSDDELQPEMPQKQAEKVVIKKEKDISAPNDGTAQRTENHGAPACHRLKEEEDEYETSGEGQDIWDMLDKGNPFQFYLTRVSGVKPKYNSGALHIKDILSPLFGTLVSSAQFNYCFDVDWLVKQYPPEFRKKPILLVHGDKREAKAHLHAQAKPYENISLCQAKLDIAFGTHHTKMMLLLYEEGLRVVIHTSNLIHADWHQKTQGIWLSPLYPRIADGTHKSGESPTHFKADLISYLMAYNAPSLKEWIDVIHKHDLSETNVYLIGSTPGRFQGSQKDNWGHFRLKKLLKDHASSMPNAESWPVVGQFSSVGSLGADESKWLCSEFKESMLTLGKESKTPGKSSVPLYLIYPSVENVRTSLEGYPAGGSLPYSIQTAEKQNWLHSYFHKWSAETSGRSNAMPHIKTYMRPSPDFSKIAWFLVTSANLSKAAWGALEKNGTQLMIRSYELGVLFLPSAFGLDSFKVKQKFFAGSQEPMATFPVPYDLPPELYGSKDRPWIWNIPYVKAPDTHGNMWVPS
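Recombinant E. coli-expressed Tdp1 (1 nM) preincubated with compound 15 min at RT, then 5'-biotin/3'-phosphotyrosine-FITC DNA substrate (15 nM) added for 5 min. AlphaScreen beads (10 ug/ml) added, 10 min RT; tyrosine-FITC cleavage read as signal loss.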
IL1B secr inh: inhibitors of inflammasome signaling (IL-1 beta secretion); 360,000 compounds, 4.7% hits; activity change, % at 57.5 µM; THP-1 LPS/ATP IL-1B secretion, AlphaLISA, 16 h; stronger effect = lower value; in the data active = activity change below about -50%; inconclusive = mostly about -30% to -49%
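Secreted IL-1B measured by AlphaLISA bead assay after 16 h compound exposure of THP-1 cells; compounds (final up to 57.5 uM) added 1 h before LPS (250 ng/mL) and ATP (1.25 mM) stimulation; lower signal means less secretion.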
DT40 TDP1 no CPT: qHTS for Inhibitors of human tyrosyl-DNA phosphodiesterase 1 (TDP1): qHTS in cells in absence of CPT | DT40 Tdp1-/- hTDP1 cells, no CPT, ATP luminescence, 48 h | AID 686978, 2013 | Potency, µM (titrated, usually from 46.2 µM), for inactives: at the top dose activity change, negative = growth inhibition, most hits filed as inhibitors | 420,000 compounds, 15% hits; also: potency is read from the fitted curve at half-maximal effect; nearly all actives have a fitted effect of over 55% in size
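Cells were dispensed at 400 per well, compounds added by pin tool, plates incubated ≥48 hr at 37 °C, then CellTiter-Glo added for 30 min at room temperature before luminescence reading. Line: DT40 Tdp1-/- complemented with hTDP1; camptothecin omitted.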
Giardia killer: kills Giardia lamblia; Giardia lamblia trophozoite viability; activity change, % at 7.66 µM, hits read low; 340,000 compounds, 0.15% hits; in the data active = activity change below about -80%; inconclusive = between about -30% and that limit;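 also: parasites exposed to compound for two days anaerobically before the ATP read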
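Trophozoite viability was measured as ATP-dependent luminescence, read 15-30 min after reagent addition. Before that, parasites at 100 cells/well were exposed to compounds for 48 h, anaerobically, at 37 deg C.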
* hit, by the source's call; ? = inconclusive; · = not tested or not shown. Rows were chosen to be rich in hits. Some 19% of all compounds tested hit in one or more screens of this group. Unless noted, calls follow the shape of the dose curve; as a rule, active = well fitted curve in the direction sought with a large enough effect; inconclusive = small, poorly fitted or top-dose-only effect, or another doubt; inactive = no such curve, though single readings can be large; an effect the other way counts as inactive or inconclusive. % is scaled to controls: 0 for no effect and ±100 for the full control effect.

SMILES | DT40 TDP1 CPT | ELG1 repair inh | TDP1 inh | IL1B secr inh | DT40 TDP1 no CPT | Giardia killer
N#C/C(=C\c1cccs1)C(=O)NCc1ccccc1 | 12µM* | 20% | 5% | -3 | 21µM* | 3
COc1ccccc1C(CNc1nc(C(F)(F)F)nc2ccccc12)N(C)C (centres undefined) | ? | 4% | 5% | -15 | 21µM* | -12
COc1ccc(CCNC(=O)COc2nncc3ccccc23)cc1 | 5% | 5% | -5% | -28 | 20% | 1
Oc1cccc(CN2CCOCC2)c1O | 26µM* | · | · | -5 | ? | 3
Cc1ccc(Nc2nc(N)c3ccccc3n2)cc1Cl | 15µM* | ? | · | -97* | ? | -14
COc1cccc(C2SCC(=O)N2c2ccc(Br)cc2)c1OC (centres undefined) | 23µM* | -1% | 0% | -18 | ? | -3
CC(C)Cn1c(N)c(C(=O)COC(=O)c2ccc3c(c2)OCCO3)c(=O)n(C)c1=O | 18µM* | 7.1µM* | 9% | -4 | 21µM* | 2
Cc1cc(NC(=O)C(C)SCC(=O)OCC(=O)N(C)c2ccccc2)no1 (centres undefined) | 14% | 0% | 2% | -4 | -2% | 8
CCOC(=O)C1(Cc2ccccc2)CCN(Cc2cccc3nccnc23)CC1 | ? | ? | 6% | -64* | 18µM* | 6
COc1ccc2ccccc2c1/C=N/NC(=S)NCCN1CCOCC1 | 16µM* | ? | 5% | -15 | -12% | 21
Cc1nnc(N2CCC(C(=O)NCCc3ccccc3)CC2)c2nn(-c3ccc(Cl)cc3)c(C)c12 | 15µM* | · | 3% | · | 21µM* | ·
CC(C)(C)C(=O)C(Cl)C(=O)Nc1ccccc1 (centres undefined) | 5.2µM* | ? | · | ? | 4.1µM* | 15
COc1ccccc1-c1ccc2ncnc(N3CCOCC3)c2c1 | 18µM* | · | · | · | 21µM* | ·
O=C(O)c1nc(-c2ccccc2)n(-c2cccc(C(F)(F)F)c2)n1 | 1% | 12% | 7% | -2 | 13% | -3
COc1ccc(/C=C2/SC(=O)N(CCC(=O)Nc3ccccc3C(=O)O)C2=S)cc1 | -3% | 4% | 9% | 0 | 7% | -17
CC(=O)c1cccc(NC(=O)C(C)OC(=O)c2ccc(S(C)(=O)=O)c([N+](=O)[O-])c2)c1 (centres undefined) | 2.2µM* | · | -2% | · | 3.2µM* | -8
Cc1cc(NC(=O)c2cc(-c3ccc(Cl)cc3)on2)n(-c2ccccc2)n1 | -19% | · | 5% | · | -19% | ·
CC/C(=N\NC(=O)c1ccc(-c2ccccc2)cc1)C12CC3CC(CC(C3)C1)C2 | -14% | 13% | -1% | 12 | 13µM* | 5
CN(Cc1ccccc1)S(=O)(=O)c1nnc(NC(=O)c2ccccc2Cl)s1 | -29% | · | 4% | · | ? | ·
CCOC(=O)c1[nH]c(C)c(C(=O)OCC(=O)NCc2ccc(Cl)cc2)c1C | -15% | 15% | 0% | 23 | -17% | -2
OC[C@@H]1CN(Cc2ccc(Cl)cc2)C[C@H](n2cnc3c(N4CCOCC4)ncnc32)O1 | ? | · | · | 20 | -17% | ·
CCNC(=S)N=Nc1c(O)n(Cc2ccc(Cl)cc2)c2ccccc12 | 16µM* | -27% | 10% | -5 | ? | -3
N[C@H](Cc1ccccc1)C(=O)O | -25% | · | -1% | · | -13% | ·
CC(C)Cn1c(N)c(C(=O)NCCN2CCOCC2)c2nc3ccccc3nc21 | ? | ? | -5% | -61* | 18µM* | 2
COc1ccc(NC(=O)N2CCCC3(CCN(C(C)=O)CC3)C2)cc1 | 9% | · | · | · | 3% | ·
Cc1ccc(-n2nc(C)c3c(C)c(CCC(=O)NCc4ccco4)c(C)nc32)cc1 | 23µM* | 23µM* | 4% | -22 | ? | 4
Cc1cc(C)c(Nc2ncnc3c2cnn3C)c(C)c1 | 21µM* | · | 8% | · | 16µM* | ·
COC(=O)Cn1c(O)c(N=NC(=O)CNC(=O)c2ccncc2)c2ccccc21 | 1% | ? | 6% | 4 | -16% | 25
